# Assay results as given in PubChem BioAssay.
# Active and inactive are the calls of the source. The rule behind the calls is not given here.
# Test: Brca1-Bard1 BiLC signal decrease – luminescence, single concentration, counter-screen for Mdm2/MdmX interaction inhibitor project, confirmation (AID 504668)
# Conditions: Brca1/Bard1 bimolecular luciferase complementation counterscreen, at 8 µM, hits give high values
row,SMILES,inhibition
1,O=C(NCCCO)c1c(O)c2cccc3c2n(c1=O)CCC3,24.6% (active)
2,N#CC1=C(N)C(C#N)(C#N)C(c2cccnc2)C2CC(c3ccccc3)CC=C12 (stereo not given),23.1% (active)
3,CC(C)c1ccc(/C=C2\SC(=S)N(CCC(=O)N3CCCCC3CCO)C2=O)cc1 (stereo not given),29.9% (active)
4,Cc1cccc(/C=N/NC(=O)c2c(-c3ccccc3)noc2C)c1O,35.6% (active)
5,O=C(Nc1ccccc1)C1=C[C@@H](C2CCCCC2)C[C@@H](OCc2ccc(CO)cc2)O1,24.1% (active)
6,Cc1cccc(NC(=O)Nc2cccc(Oc3c(F)c(F)c(F)c(F)c3F)c2)c1,32.5% (active)
7,CC(=O)OC[C@H]1O[C@@H](n2ncc(=O)[nH]c2=O)[C@H](OC(C)=O)[C@@H]1OC(C)=O,31.6% (active)
8,C=CCn1c(SCC(=O)Nc2ccc(F)cc2F)nc2c([nH]c3ccccc32)c1=O,26.8% (active)
9,Oc1c(C(c2ccccc2Cl)N2CCCC2)ccc2cccnc12 (stereo not given),31.4% (active)
10,O=C(NNC(=O)c1ccccc1OCc1ccccc1)c1ccccc1O,34.8% (active)
11,Oc1c(Cl)cc(Cl)c(Cl)c1Cc1c(O)c(Cl)cc(Cl)c1Cl,26.8% (active)
12,NC(=O)c1sc2nc3c(c(-c4ccco4)c2c1N)CCC3,24.9% (active)
13,Clc1ccc(C2=Nn3c(nnc3-c3n[nH]c4c3CCC4)SC2)cc1Cl,34% (active)
14,O=C(N/N=C/c1ccc(O)cc1O)c1ccc(CN2C(=O)c3cccc4cccc2c34)cc1,29.2% (active)
15,CCC(C)NCC(=O)Nc1ccc(-c2nc3cc(NC(=O)CNC(C)CC)ccc3o2)cc1 (stereo not given),35.6% (active)
16,O=C(Nc1nc(-c2ccccn2)cs1)c1ccccc1-n1cnnn1,29.6% (active)
17,CCCCCCCCCCOC(=O)Cn1c(COc2cccc(C)c2)[n+](C)c2ccccc21,24.9% (active)
18,CC1=NNC(=O)/C1=C\c1cn(-c2ccccc2)nc1-c1cccs1,25.7% (active)
19,CC(=O)c1sc(NC(=O)C2(F)C(F)(F)C(F)(F)C(F)(F)C(F)(F)C2(F)F)nc1C,28.7% (active)
20,COc1ccc(/C(C)=N/NC(=O)c2cccc(S(=O)(=O)N3CCCC3)c2)c(O)c1,34.4% (active)

row,SMILES,inhibition
1,c1ccc(CCc2nn3c(-c4ccncc4)nnc3s2)cc1,33.7% (active)
2,COc1ccccc1NCC(=O)N/N=C/c1c(O)ccc2ccccc12,24.6% (active)
3,CCN(CC)C(=O)N1c2ccccc2C=Cc2ccccc21,33.7% (active)
4,CCOC(=O)Cn1c(-c2nonc2NC(=O)c2ccccc2F)nc2ccccc21,34.7% (active)
5,O=C(Nc1ccc(Cl)c(Cl)c1)Nc1ccc(Br)cc1F,35.2% (active)
6,Cc1ccc(-c2cnc(C3CC3)o2)cc1S(=O)(=O)Nc1ccccc1,33.6% (active)
7,Cc1c(CN(C)C)c2c(n1Cc1ccccc1)C(=O)c1ccc(Br)cc1-2,29.6% (active)
8,COc1cc(OC)cc(C(=O)Oc2c(CN3CCOCC3)cc(Cl)c3cccnc23)c1,33.8% (active)
9,COc1ccc2cc3c(N)nn(C(=O)c4cccc([N+](=O)[O-])c4)c3nc2c1,32.1% (active)
10,Cc1c(Cl)c([N+](=O)[O-])nn1Cc1ccc(C(=O)N/N=C\c2cc(Cl)ccc2O)o1,32.4% (active)
11,Cc1nnnn1/C(=C\c1ccccc1)C(=O)OCC(=O)Nc1cccc(S(=O)(=O)N(C)C)c1,34% (active)
12,Nc1nc(Cl)nc2c1ncn2C1CC(O)C(CO)O1 (stereo not given),25.6% (active)
13,Oc1ccc(CNc2ccccc2F)c2cccnc12,30.8% (active)
14,Cc1nc(/N=C(\N)NC(=O)NC2CCCCC2)nc2ccccc12,34.4% (active)
15,COC(=O)[C@@]1(Cc2ccccc2)[C@H]2C(=O)N(Cc3ccccc3)C(=O)[C@H]2[C@H]2CN=C(SCc3ccccc3)N21,34.6% (active)
16,O=C(CN1CCCc2ccccc21)N/N=C/c1c(O)ccc2ccccc12,30.3% (active)
17,Cc1conc1NC(c1cccs1)c1ccc2cccnc2c1O (stereo not given),31.8% (active)
18,Cc1ccc(S(=O)(=O)N2CCOCC2)cc1C(=O)Nc1nc(-c2ccccn2)cs1,30.4% (active)
19,COc1cccc(-c2nnc(NC(=O)c3ccc(S(=O)(=O)N(CC(C)C)CC(C)C)cc3)o2)c1,24.3% (active)
20,O=[N+]([O-])c1ccccc1C1Nc2cccc3cccc(c23)N1,26.9% (active)
